The panel holds about 83,000 compounds, 20% with a hit somewhere; the sample as a whole holds those more often.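 Percent growth is the endpoint: 0 to 100 indicates growth inhibition (40 means 60% inhibition), 0 means no net growth, and negative values indicate cell death.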 Active and inactive are the calls of the source. Rule for the calls: active = growth percent below 10; inactive = the rest.
test system: PC-3 prostate; assay: NCI-60 one-dose screen, 48 h (100 = growth as untreated, 0 = no growth, -100 = all killed); settings: 10 µM unless noted

Compound	growth
Nc1nc(N)c2c(n1)NC(c1ccc3c(c1)OCO3)CC(c1cccc(Nc3ccncc3)c1)=N2 (stereo not given)	50.8% (inactive)
CCCCCCCC/C=C\CCCCCCCCOc1ccc(CC(=O)NCC[N+]2(C)CCCC2)cc1	9.45% (active)
Cn1cc(-c2csc(-c3cn(CCO)c4ccc(F)cc34)n2)c2cccnc21	44.6% (inactive)
CCOC(=O)C1=CCC(n2cc(F)c(=O)[nH]c2=O)O1 (stereo not given)	102% (inactive)
CC1(C)CC[C@]2(CO)CC[C@]3(C)C(=CC[C@@H]4[C@@]5(C)CCNCC(C)(C)[C@@H]5CC[C@]43C)[C@@H]2C1	59% (inactive)
O=C(CN1C(=O)NC2NC(=O)NC21)N/N=C/c1cccc([N+](=O)[O-])c1 (stereo not given)	106% (inactive)
[2H]C([2H])([2H])Oc1ccc(/C=C/C(=O)/C=C(O)/C=C/c2ccc(OC([2H])([2H])[2H])c(OC([2H])([2H])[2H])c2)cc1OC([2H])([2H])[2H]	32.6% (inactive)
Cc1nn(C)c2ncnc(Nc3ccccc3Br)c12	102% (inactive)
COc1cc(NC(=O)c2cncnc2Nc2ccc3c(ccn3Cc3cccc(F)c3)c2)cc(OC)c1	43.5% (inactive)
C=C1CC[C@@H]2[C@](C)(COC(C)=O)[C@H](OC(C)=O)CC[C@@]2(C)[C@@H]1CC(Nc1ccc(S(=O)(=O)Nc2nccc(C)n2)cc1)C1=CCOC1=O (stereo not given in full)	41.5% (inactive)
Cc1nc2c(c(-c3ccccc3)n1)Cc1c(ccc3ccccc13)O2	87.5% (inactive)
CCCc1cc(CCC)n2nc(N)nc2n1	96.9% (inactive)
Clc1ccc(C2=Nn3c(nnc3-c3cc(Cl)cc(Cl)c3Cl)SC2)cc1	20.2% (inactive)
CCN(CC)CCN1C(=O)c2c(c(C)c3c(oc4cc(OC)ccc43)c2C)C1=O	92% (inactive)
O=C1c2cccnc2C(=O)c2c1c(C(=O)OCCCN1CCOCC1)c1ccccn21	-0.15% (active)
CCCCN(CCC#N)C(N)=O	91.2% (inactive)
O=C(OCC(O)(CO)C(=O)NC12CC3CC(CC(C3)C1)C2)c1ccc(Cl)cc1 (stereo not given)	93.7% (inactive)
CC1(C)C2=C(C(=O)N1Cc1ccccc1)C(c1ccco1)N(C(=O)C1CCC1)CCN2 (stereo not given)	95.2% (inactive)
CN1CC(c2ccccc2)C(C(=O)c2ccc(Br)cc2)C12C(=O)Nc1ccccc12 (stereo not given)	70.7% (inactive)
Nc1ncc(-c2ccc3ncnc(N4CCc5cc(F)c(Cl)cc54)c3c2)cn1	28.3% (inactive)
CCCCCN(CCCCC)CC(O)c1c(Cl)ccc2ccccc12 (stereo not given)	75.2% (inactive)
CNC(=O)c1cc(Oc2ccc3nc(NC(=O)NC(C)C)sc3c2)ccn1	70.1% (inactive)
Nc1ccc(Cl)c2c(=O)c3ccccc3[nH]c12	76.6% (inactive)
CNC(=O)c1cc(Oc2cccc3nc(NC(=O)Nc4ccc(F)cc4F)ccc23)ccn1	38.5% (inactive)
N#Cc1c(-c2ccc(F)cc2)cc(-c2cccc(Cl)c2)[nH]c1=O	72.7% (inactive)

— PubChem BioAssay (NCI)
